According to PubChem BioAssay (Tox21):
Results filed as inconclusive are left out. Entries that show only a call come without a potency. Calls of active or inactive are those of the source. Unless noted, the call rests on the fitted dose curve; in most records, active means well fitted cell-killing curve with a large enough effect in the repeat runs; inconclusive means weak or mixed curves, or effect the other way; inactive means no such curve, though single readings can be large or run the other way.

target: Bile acid receptor (Homo sapiens) (UniProt Q96RI1); experiment: qHTS assay to identify small molecule antagonists of the farnesoid-X-receptor (FXR) signaling pathway (AID 743217; active means well fitted inhibition curve with a large enough effect in the signal ratio in the repeat runs, not every such curve was filed as active; the % refers to the signal ratio); details: HEK293T FXR-UAS-bla, beta-lactamase ratio, CDCA-stimulated, 16 h; series mostly up to 62.6 µM
Sequence (Q96RI1 whole entry, looked up): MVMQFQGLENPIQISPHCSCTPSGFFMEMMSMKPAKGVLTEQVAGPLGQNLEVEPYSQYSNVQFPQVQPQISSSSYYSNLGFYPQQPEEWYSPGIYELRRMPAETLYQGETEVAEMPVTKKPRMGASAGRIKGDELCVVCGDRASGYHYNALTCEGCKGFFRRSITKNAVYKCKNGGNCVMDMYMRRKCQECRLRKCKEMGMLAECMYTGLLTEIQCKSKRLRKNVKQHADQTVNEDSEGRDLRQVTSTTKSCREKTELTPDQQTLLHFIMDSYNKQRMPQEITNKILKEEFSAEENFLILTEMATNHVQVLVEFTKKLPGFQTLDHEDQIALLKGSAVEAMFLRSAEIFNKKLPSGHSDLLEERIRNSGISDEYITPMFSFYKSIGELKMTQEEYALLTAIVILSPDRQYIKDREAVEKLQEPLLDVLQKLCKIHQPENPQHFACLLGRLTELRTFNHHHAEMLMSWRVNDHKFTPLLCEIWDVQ
How it was run: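 FXR-UAS-bla HEK 293T cells pre-incubated 5 h at 37 °C, then exposed to compounds with chenodeoxycholic acid (50 uM final) for 16 h at 37 °C. Beta-lactamase reporter read by LiveBLAzer B/G FRET substrate fluorescence after 2 h at room temperature.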

SMILES	outcome
CN1CCC(=C2c3ccccc3CC(=O)c3sccc32)CC1	inactive
OC(CCN1CCCCC1)(c1ccccc1)C1CC2C=CC1C2 (centres undefined)	inactive
NC(CSCC(=O)O)C(=O)O (centres undefined)	inactive
CCCN1CCCC[C@H]1C(=O)Nc1c(C)cccc1C	inactive
CCC(=O)OC(C)c1ccccc1 (centres undefined)	inactive
N=C(N)c1ccc2cc(OC(=O)c3ccc(N=C(N)N)cc3)ccc2c1	inactive
CCCCOCCOCCOCCCC	inactive
CCCCCSCCCCC	inactive

test system: not listed separately; experiment: qHTS assay to identify small molecule agonists of the farnesoid-X-receptor (FXR) signaling pathway - cell viability counter screen (AID 743218); details: FXR-bla HEK293T viability, CellTiter-Glo luminescence, 16 h; series mostly up to 62.6 µM; further: nearly all actives have a fitted effect of over 45% in size
How it was run: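 FXR-UAS-bla HEK 293T cells, plated 5 h at 37 C, were exposed to compounds for 16 h at 37 C. CellTiter-Glo was then added to the same wells as the bla readout; luminescence read after 30 min at room temperature.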

SMILES	Potency
CN1CCC(=C2c3ccccc3CC(=O)c3sccc32)CC1	inactive
OC(CCN1CCCCC1)(c1ccccc1)C1CC2C=CC1C2 (centres undefined)	inactive
N#Cc1ccc(C2CCCc3cncn32)cc1 (centres undefined)	inactive
COCCCOCCCOC	inactive
c1ccc([C@H]2CN3CCSC3=N2)cc1	inactive
Oc1ccc(C2CNCCc3c2cc(O)c(O)c3Cl)cc1 (centres undefined)	inactive
O=C1NC(=O)[C@@]2(CCOc3ccc(F)cc32)N1	inactive
CCC=O	inactive
OC1CCCCC1c1ccccc1 (centres undefined)	inactive
CC/C=C\CC/C=C/CO	inactive
O=[N+]([O-])c1ccc(F)cc1F	inactive
C/C=C(\C)C#N	inactive
C1OCOCO1	inactive
O=C(O)Cc1ccc(CCNS(=O)(=O)c2ccc(Cl)cc2)cc1	inactive
O=C(O)CNC(=O)c1ccc([N+](=O)[O-])cc1	inactive
O=C(O)CCCl	inactive

SMILES	Potency
CCCN1CCCC[C@H]1C(=O)Nc1c(C)cccc1C	inactive
CCC(=O)OC(C)c1ccccc1 (centres undefined)	inactive
CC(C)(C)c1nnc(NS(=O)(=O)c2ccccc2)s1	inactive
N[C@H]1CN(c2c(F)cc3c(=O)c(C(=O)O)cn(C4C[C@H]4F)c3c2Cl)CC12CC2 (some centres undefined)	inactive
C=CCCCCCCCCC=O	inactive
OCCCC1CCCCC1	inactive
Nc1c[n+](N2CCOCC2)no1	inactive
O=C(O)COc1nn(Cc2ccccc2)c2ccccc12	inactive
CC(C)CCCC(C)N (centres undefined)	inactive
Cc1ccc(C#N)cc1	inactive
N=C(N)c1ccc2cc(OC(=O)c3ccc(N=C(N)N)cc3)ccc2c1	inactive
CCCCC/C=C\CCC=O	inactive
O=C[C@H](O)[C@@H](O)[C@H](O)[C@H](O)CO	inactive
C[N+](C)(C)CCCCCC[N+](C)(C)C	inactive
CCCCOCCOCCOCCCC	inactive
CCCCCSCCCCC	inactive

target: Bile acid receptor (Homo sapiens) (UniProt Q96RI1); experiment: qHTS assay to identify small molecule agonists of the farnesoid-X-receptor (FXR) signaling pathway (AID 743220; active means well fitted activation curve with a large enough effect in the signal ratio in the repeat runs, not every such curve was filed as active; the % refers to the signal ratio); details: HEK293T FXR-UAS-bla, beta-lactamase FRET ratio, 16 h; series mostly up to 62.6 µM
How it was run: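 Beta-lactamase reporter under UAS control in GeneBLAzer FXR HEK 293T cells (5000/well) measured with LiveBLAzer FRET substrate after 2 h at room temperature. Compound exposure lasted 16 h at 37C.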

SMILES	outcome
CN1CCC(=C2c3ccccc3CC(=O)c3sccc32)CC1	inactive
OC(CCN1CCCCC1)(c1ccccc1)C1CC2C=CC1C2 (centres undefined)	inactive
COCCCOCCCOC	inactive
C1OCOCO1	inactive
NC(CSCC(=O)O)C(=O)O (centres undefined)	inactive
O=C(O)Cc1ccc(CCNS(=O)(=O)c2ccc(Cl)cc2)cc1	inactive
O=C(O)CNC(=O)c1ccc([N+](=O)[O-])cc1	inactive
CCCN1CCCC[C@H]1C(=O)Nc1c(C)cccc1C	inactive
CCC(=O)OC(C)c1ccccc1 (centres undefined)	inactive
Nc1c[n+](N2CCOCC2)no1	inactive
Cc1ccc(C#N)cc1	inactive
N=C(N)c1ccc2cc(OC(=O)c3ccc(N=C(N)N)cc3)ccc2c1	inactive
C[N+](C)(C)CCCCCC[N+](C)(C)C	inactive
CCCCOCCOCCOCCCC	inactive
CCCCCSCCCCC	inactive

test system: not listed separately; experiment: qHTS assay to identify small molecule antagonists of the farnesoid-X-receptor (FXR) signaling pathway - cell viability counter screen (AID 743221; active means well fitted cell-killing curve with a large enough effect in the repeat runs, not every such curve was filed as active; further: nearly all actives have a fitted effect of over 50% in size); details: FXR-bla HEK293T viability, CellTiter-Glo luminescence, 16 h; series mostly up to 62.6 µM
How it was run: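 Quantitative HTS of the Tox21 10K library run in parallel with the beta-lactamase reporter read. HEK 293T cells carrying a UAS-driven bla reporter got compound and 50 uM CDCA (final) for 16 h; ATP-based luminescence followed.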

SMILES	Potency
CN1CCC(=C2c3ccccc3CC(=O)c3sccc32)CC1	inactive
O=c1cc(-c2ccccc2)oc2ccccc12	inactive
OC(CCN1CCCCC1)(c1ccccc1)C1CC2C=CC1C2 (centres undefined)	inactive
N#Cc1ccc(C2CCCc3cncn32)cc1 (centres undefined)	inactive
c1ccc([C@H]2CN3CCSC3=N2)cc1	inactive
NS(=O)(=O)c1ccccc1Cl	inactive
O=C1NC(=O)[C@@]2(CCOc3ccc(F)cc32)N1	inactive
CCC=O	inactive
CC/C=C\CC/C=C/CO	inactive
C/C=C(\C)C#N	inactive
NC(CSCC(=O)O)C(=O)O (centres undefined)	inactive
O=C(O)Cc1ccc(CCNS(=O)(=O)c2ccc(Cl)cc2)cc1	inactive
O=C(O)CNC(=O)c1ccc([N+](=O)[O-])cc1	inactive
CCCN1CCCC[C@H]1C(=O)Nc1c(C)cccc1C	inactive
CCC(=O)OC(C)c1ccccc1 (centres undefined)	inactive
CC(C)(C)c1nnc(NS(=O)(=O)c2ccccc2)s1	inactive
N[C@H]1CN(c2c(F)cc3c(=O)c(C(=O)O)cn(C4C[C@H]4F)c3c2Cl)CC12CC2 (some centres undefined)	inactive
C=CCCCCCCCCC=O	inactive
OCCCC1CCCCC1	inactive
O=C(O)COc1nn(Cc2ccccc2)c2ccccc12	inactive
CC(C)CCCC(C)N (centres undefined)	inactive
Cc1ccc(C#N)cc1	inactive
N=C(N)c1ccc2cc(OC(=O)c3ccc(N=C(N)N)cc3)ccc2c1	inactive
C[N+](C)(C)CCCCCC[N+](C)(C)C	inactive
CCCCOCCOCCOCCCC	inactive
CCCCCSCCCCC	inactive

target: Vitamin D3 receptor (Homo sapiens) (UniProt P11473); experiment: qHTS assay to identify small molecule agonists of the vitamin D receptor (VDR) signaling pathway (AID 743222; calls by dose curve); details: HEK293T VDR-UAS-bla, beta-lactamase FRET ratio, 16 h; series mostly up to 63.5 µM
Sequence (P11473 whole entry, looked up): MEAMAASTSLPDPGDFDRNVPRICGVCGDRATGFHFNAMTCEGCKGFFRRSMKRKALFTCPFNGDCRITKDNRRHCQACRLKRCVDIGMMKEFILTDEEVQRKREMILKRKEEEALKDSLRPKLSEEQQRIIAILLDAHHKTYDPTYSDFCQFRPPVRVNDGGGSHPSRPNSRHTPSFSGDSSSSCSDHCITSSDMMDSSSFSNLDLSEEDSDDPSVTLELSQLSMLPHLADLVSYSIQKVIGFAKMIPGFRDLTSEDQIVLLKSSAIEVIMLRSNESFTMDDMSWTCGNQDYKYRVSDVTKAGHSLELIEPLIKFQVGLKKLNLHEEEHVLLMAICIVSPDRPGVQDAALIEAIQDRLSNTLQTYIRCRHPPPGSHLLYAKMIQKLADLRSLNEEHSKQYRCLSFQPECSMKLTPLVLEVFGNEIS
How it was run: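 VDR-bla cells were plated 4 h at 37C/5% CO2, then exposed to compounds in DMSO for 16 h. After LiveBLAzer B/G FRET substrate addition and 2 h at room temperature, beta-lactamase reporter fluorescence was read.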

SMILES	outcome
CN1CCC(=C2c3ccccc3CC(=O)c3sccc32)CC1	inactive
O=c1cc(-c2ccccc2)oc2ccccc12	inactive
OC(CCN1CCCCC1)(c1ccccc1)C1CC2C=CC1C2 (centres undefined)	inactive
N#Cc1ccc(C2CCCc3cncn32)cc1 (centres undefined)	inactive
COCCCOCCCOC	inactive
c1ccc([C@H]2CN3CCSC3=N2)cc1	inactive
Oc1ccc(C2CNCCc3c2cc(O)c(O)c3Cl)cc1 (centres undefined)	inactive
NS(=O)(=O)c1ccccc1Cl	inactive
O=C1NC(=O)[C@@]2(CCOc3ccc(F)cc32)N1	inactive
CCC=O	inactive
OC1CCCCC1c1ccccc1 (centres undefined)	inactive
O=[N+]([O-])c1ccc(F)cc1F	inactive
C/C=C(\C)C#N	inactive
NC(CSCC(=O)O)C(=O)O (centres undefined)	inactive
O=C(O)CNC(=O)c1ccc([N+](=O)[O-])cc1	inactive
O=C(O)CCCl	inactive
CCC(=O)OC(C)c1ccccc1 (centres undefined)	inactive
CC(C)(C)c1nnc(NS(=O)(=O)c2ccccc2)s1	inactive
N[C@H]1CN(c2c(F)cc3c(=O)c(C(=O)O)cn(C4C[C@H]4F)c3c2Cl)CC12CC2 (some centres undefined)	inactive
CC(C)CCCC(C)N (centres undefined)	inactive
Cc1ccc(C#N)cc1	inactive
N=C(N)c1ccc2cc(OC(=O)c3ccc(N=C(N)N)cc3)ccc2c1	inactive
CCCCC/C=C\CCC=O	inactive
